Source: PubChem BioAssay (Tox21)
Results filed as inconclusive are left out. The source made the active and inactive calls. Calls come from the whole dose curve; as a rule, active = well fitted curve in the direction sought with a large enough effect in the repeat runs; inconclusive = weak or mixed curves; inactive = no such curve, though single readings can be large; an effect the other way counts as inactive or inconclusive.

Tests used:
[1] = qHTS RealTime-Glo MT Cell Viability Assay in HepG2 cells - 40 hour (AID 1224870); note: nearly all actives have a fitted effect of over 50% in size
Summary of the method: (§1)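 HepG2 cells (600/well) mixed with RealTime-Glo MT reagent, settled 5 h at 37 C/5% CO2 before compound addition. Nonlytic NanoLuc luminescence from viable-cell prosubstrate reduction read repeatedly during 40 h treatment at 37 C.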

[2] = A CellTox Green Cytotoxicity Assay to monitor cytotoxicity in HEK293 cells - 40 hour (AID 1224871); note: nearly all actives have a fitted effect of over 45% in size
Summary of the method: (§2)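 Each value comes from one timepoint of a single continuous run in which HEK293 cells with CellTox Green were exposed to compound for up to 40 h at 37 C, dye fluorescence rising with cell death.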

[3] = qHTS RealTime-Glo MT Cell Viability Assay in HEK293 cells - 16 hour (AID 1224872); note: top concentration of the series differs between compounds; nearly all actives have a fitted effect of over 50% in size
Summary of the method: (§3)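 Assay medium contained NanoLuc luciferase plus cell-permeant prosubstrate, added with HEK293 cells at 600 cells/well. After 5 h at 37 C/5% CO2 compounds were added; plates stayed at 37 C for 40 h with serial luminescence reads.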

[4] = qHTS RealTime-Glo MT Cell Viability Assay in HepG2 cells - 8 hour (AID 1224873); note: nearly all actives have a fitted effect of over 55% in size
Summary of the method: as §1

[5] = qHTS RealTime-Glo MT Cell Viability Assay in HEK293 cells - 40 hour (AID 1224874); conditions: RealTime-Glo luminescence; max response: hits give low values; note: nearly all actives have a fitted effect of over 50% in size
Summary of the method: (§4)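 qHTS format; HEK293 cells with NanoLuc/prosubstrate reagent, 37 C/5% CO2 for 5 h pre-dosing; compounds 23 nL in DMSO; luminescence at each time point reflects viable cells.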

[6] = A CellTox Green Cytotoxicity Assay to monitor cytotoxicity in HEK293 cells - 24 hour (AID 1224875); note: series mostly up to about 77 µM; nearly all actives have a fitted effect of over 45% in size
Summary of the method: as §2

[7] = A CellTox Green Cytotoxicity Assay to monitor cytotoxicity in HepG2 cells - 16 hour (AID 1224876); note: nearly all actives have a fitted effect of over 45% in size
Summary of the method: (§5)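 Continuous culture of HepG2 cells with a membrane-impermeant DNA dye; rising fluorescence marks dead cells. Compound exposure lasted up to 40 h at 37 C, with reads every 8 h from 0 h.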

[8] = qHTS RealTime-Glo MT Cell Viability Assay in HepG2 cells - 32 hour (AID 1224877); note: nearly all actives have a fitted effect of over 55% in size
Summary of the method: (§6)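 qHTS, HepG2, 600 cells/well, RealTime-Glo (NanoLuc + prosubstrate) added with cells; 5 h preincubation; DMSO compound addition; 37 C; luminescence at 0/8/16/24/32/40 h.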

[9] = A CellTox Green Cytotoxicity Assay to monitor cytotoxicity in HepG2 cells - 24 hour (AID 1224878); note: nearly all actives have a fitted effect of over 45% in size
Summary of the method: as §5

[10] = A CellTox Green Cytotoxicity Assay to monitor cytotoxicity in HepG2 cells - 40 hour (AID 1224879); note: nearly all actives have a fitted effect of over 40% in size
Summary of the method: as §5

[11] = qHTS RealTime-Glo MT Cell Viability Assay in HEK293 cells - 0 hour (AID 1224880)
Summary of the method: as §4

[12] = A CellTox Green Cytotoxicity Assay to monitor cytotoxicity in HEK293 cells - 32 hour (AID 1224881); note: nearly all actives have a fitted effect of over 40% in size
Summary of the method: as §2

[13] = A CellTox Green Cytotoxicity Assay to monitor cytotoxicity in HepG2 cells - 0 hour (AID 1224882); note: nearly all actives have a fitted effect of over 35% in size
Summary of the method: as §5

[14] = A CellTox Green Cytotoxicity Assay to monitor cytotoxicity in HepG2 cells - 32 hour (AID 1224883); note: nearly all actives have a fitted effect of over 50% in size
Summary of the method: as §5

[15] = A CellTox Green Cytotoxicity Assay to monitor cytotoxicity in HEK293 cells - 8 hour (AID 1224884); note: nearly all actives have a fitted effect of over 35% in size
Summary of the method: as §2

[16] = qHTS RealTime-Glo MT Cell Viability Assay in HepG2 cells - 16 hour (AID 1224885); note: nearly all actives have a fitted effect of over 50% in size
Summary of the method: as §6

[17] = qHTS RealTime-Glo MT Cell Viability Assay in HEK293 cells - 24 hour (AID 1224886)
Summary of the method: as §3

[18] = qHTS RealTime-Glo MT Cell Viability Assay in HEK293 cells - 8 hour (AID 1224887)
Summary of the method: as §4

[19] = A CellTox Green Cytotoxicity Assay to monitor cytotoxicity in HEK293 cells - 16 hour (AID 1224888); note: nearly all actives have a fitted effect of over 35% in size
Summary of the method: as §2

[20] = qHTS RealTime-Glo MT Cell Viability Assay in HepG2 cells - 0 hour (AID 1224889); note: nearly all actives have a fitted effect of over 50% in size
Summary of the method: as §6
% is set by controls: 0 for no effect and ±100 for the full control effect.

CCOC(=O)/C=C/C(=O)O
inactive: Potency [1] | Potency [2] | Potency [3] | Potency [4] | max response [5] 16.2% | Potency [6] | Potency [7] | Potency [8] | Potency [9] | Potency [10] | Potency [11] | Potency [12] | Potency [13] | Potency [14] | Potency [15] | Potency [16] | Potency [17] | Potency [18] | Potency [19] | Potency [20]

C/C=C(\C)C(=O)OCCC(C)CCC=C(C)C (centres undefined)
inactive: Potency [1] | Potency [2] | Potency [3] | Potency [4] | max response [5] 5.27% | Potency [6] | Potency [7] | Potency [8] | Potency [9] | Potency [10] | Potency [11] | Potency [12] | Potency [13] | Potency [14] | Potency [15] | Potency [16] | Potency [17] | Potency [19]

CCC(C)=O
inactive: Potency [1] | Potency [2] | Potency [3] | Potency [4] | max response [5] 15.5% | Potency [6] | Potency [7] | Potency [8] | Potency [9] | Potency [10] | Potency [11] | Potency [12] | Potency [13] | Potency [14] | Potency [15] | Potency [16] | Potency [17] | Potency [19] | Potency [20]

CO[C@H]1O[C@H](CO)[C@@H](O)[C@H](O)[C@H]1O
inactive: Potency [1] | Potency [2] | Potency [3] | Potency [4] | max response [5] 5.92% | Potency [6] | Potency [7] | Potency [8] | Potency [9] | Potency [10] | Potency [11] | Potency [12] | Potency [13] | Potency [14] | Potency [15] | Potency [16] | Potency [17] | Potency [18] | Potency [19] | Potency [20]

CC1=CC(=O)CC(C)(C)C1(O)/C=C/C(C)=C\C(=O)O (centres undefined)
inactive: Potency [1] | Potency [2] | Potency [3] | Potency [4] | max response [5] 8.54% | Potency [6] | Potency [7] | Potency [8] | Potency [9] | Potency [10] | Potency [11] | Potency [12] | Potency [13] | Potency [14] | Potency [15] | Potency [16] | Potency [17] | Potency [18] | Potency [19] | Potency [20]

O=C(O)c1cccc(O)c1
inactive: Potency [1] | Potency [2] | Potency [3] | Potency [4] | max response [5] 8.08% | Potency [6] | Potency [7] | Potency [8] | Potency [9] | Potency [10] | Potency [11] | Potency [12] | Potency [13] | Potency [14] | Potency [15] | Potency [16] | Potency [17] | Potency [18] | Potency [19]

CC(CCO)CCc1ccccc1 (centres undefined)
inactive: Potency [1] | Potency [2] | Potency [3] | Potency [4] | max response [5] -8.5% | Potency [6] | Potency [7] | Potency [8] | Potency [9] | Potency [10] | Potency [11] | Potency [12] | Potency [13] | Potency [14] | Potency [15] | Potency [16] | Potency [17] | Potency [18] | Potency [19] | Potency [20]

Nc1ccc(Cl)cc1[N+](=O)[O-]
inactive: Potency [1] | Potency [2] | Potency [3] | Potency [4] | max response [5] 2.66% | Potency [6] | Potency [7] | Potency [8] | Potency [9] | Potency [10] | Potency [11] | Potency [12] | Potency [13] | Potency [14] | Potency [15] | Potency [16] | Potency [17] | Potency [18] | Potency [19] | Potency [20]

CC(N)CN (centres undefined)
inactive: Potency [1] | Potency [2] | Potency [3] | Potency [4] | max response [5] 2.08% | Potency [6] | Potency [7] | Potency [8] | Potency [9] | Potency [10] | Potency [11] | Potency [12] | Potency [13] | Potency [14] | Potency [15] | Potency [16] | Potency [17] | Potency [18] | Potency [20]

C=CC(C)(O)CCCC(C)CCCC(C)CCCC(C)C (centres undefined)
inactive: Potency [1] | Potency [2] | Potency [3] | Potency [4] | max response [5] 6.13% | Potency [6] | Potency [7] | Potency [8] | Potency [9] | Potency [10] | Potency [11] | Potency [12] | Potency [13] | Potency [14] | Potency [15] | Potency [16] | Potency [17] | Potency [18] | Potency [19] | Potency [20]

O=C(O)c1ccccc1NCCc1ccccc1
inactive: Potency [1] | Potency [2] | Potency [3] | Potency [4] | max response [5] -0.281% | Potency [6] | Potency [7] | Potency [8] | Potency [9] | Potency [10] | Potency [11] | Potency [12] | Potency [13] | Potency [14] | Potency [15] | Potency [16] | Potency [17] | Potency [18] | Potency [19] | Potency [20]

CCCOCCOCCO
inactive: Potency [1] | Potency [2] | Potency [3] | Potency [4] | max response [5] 2.29% | Potency [6] | Potency [7] | Potency [8] | Potency [9] | Potency [10] | Potency [11] | Potency [12] | Potency [13] | Potency [14] | Potency [15] | Potency [16] | Potency [17] | Potency [19] | Potency [20]
